Reference: PubChem BioAssay (NCI)
Compounds without any hit were thinned out: in the full panel of roughly 83,000, 20% have a hit.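 The test compound was applied at a single concentration to cells in 96-well plates for 48 hours, and percent growth was recorded.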 Active and inactive are the calls of the source. The calls were made as follows: active = growth percent below 10; inactive = the rest.

Experiments:
Test in all cases: NCI-60 one-dose screen, 48 h (100 = growth as untreated, 0 = no growth, -100 = all killed)
Details in all cases: 10 µM unless noted
SK-MEL-2 melanoma = tested on: SK-MEL-2 melanoma
EKVX NSCLC = tested on: EKVX NSCLC
SN12C renal = tested on: SN12C renal
UO-31 renal = tested on: UO-31 renal
TK-10 renal = tested on: TK-10 renal
ACHN renal = tested on: ACHN renal
CAKI-1 renal = tested on: CAKI-1 renal
A498 renal = tested on: A498 renal
CCRF-CEM leukemia = tested on: CCRF-CEM leukemia
MOLT-4 leukemia = tested on: MOLT-4 leukemia
SR leukemia = tested on: SR leukemia
RPMI-8226 leukemia = tested on: RPMI-8226 leukemia
OVCAR-5 ovarian = tested on: OVCAR-5 ovarian
OVCAR-4 ovarian = tested on: OVCAR-4 ovarian
SK-OV-3 ovarian = tested on: SK-OV-3 ovarian
IGROV1 ovarian = tested on: IGROV1 ovarian
OVCAR-3 ovarian = tested on: OVCAR-3 ovarian
HS 578T breast = tested on: HS 578T breast
NCI/ADR-RES ovarian = tested on: NCI/ADR-RES ovarian
OVCAR-8 ovarian = tested on: OVCAR-8 ovarian

Measured: growth

Oc1ccc(CSc2nnc(-c3ccc(Cl)cc3)n2-c2ccccc2)c2cccnc12
inactive: SK-MEL-2 melanoma 35.2% | EKVX NSCLC 28.6% | SN12C renal 33.2% | TK-10 renal 28.2% | ACHN renal 30.5% | CAKI-1 renal 48.7% | A498 renal 50.2% | CCRF-CEM leukemia 20.8% | MOLT-4 leukemia 28.5% | SR leukemia 31% | RPMI-8226 leukemia 16.4% | OVCAR-5 ovarian 57.7% | OVCAR-4 ovarian 38% | SK-OV-3 ovarian 32.6% | IGROV1 ovarian 24.2% | OVCAR-3 ovarian 25.3% | HS 578T breast 25.8%
active: UO-31 renal 0.657% | NCI/ADR-RES ovarian 4.53%

Cc1cc2nc(C(Cl)Cl)nc(-c3cccs3)n2n1
inactive: SK-MEL-2 melanoma 97.7% | SN12C renal 62.3% | UO-31 renal 31% | TK-10 renal 18.2% | CCRF-CEM leukemia 59.8% | MOLT-4 leukemia 21.3% | SR leukemia 48.3% | OVCAR-8 ovarian 35% | OVCAR-4 ovarian 14.9% | SK-OV-3 ovarian 14.7% | NCI/ADR-RES ovarian 13.7%
active: EKVX NSCLC -7.94% | ACHN renal -36.4% | CAKI-1 renal -30.9% | A498 renal -40.7% | RPMI-8226 leukemia -23.4% | OVCAR-5 ovarian 3.63% | HS 578T breast 3.9%

O=C1Nc2ccccc2/C1=C/c1ccc(CO)n1-c1ccc(Cl)cc1
inactive: SK-MEL-2 melanoma 47.7% | EKVX NSCLC 63.6% | SN12C renal 65.2% | UO-31 renal 59.2% | TK-10 renal 115% | ACHN renal 56.1% | CAKI-1 renal 52.8% | A498 renal 35.4% | CCRF-CEM leukemia 33% | MOLT-4 leukemia 26.7% | SR leukemia 35.5% | RPMI-8226 leukemia 53.2% | OVCAR-8 ovarian 85.9% | OVCAR-5 ovarian 89.8% | OVCAR-4 ovarian 89.9% | SK-OV-3 ovarian 80% | OVCAR-3 ovarian 31.7% | HS 578T breast 59% | NCI/ADR-RES ovarian 33.9%

CCOC(=O)c1c(N)c(C#N)cn1-c1cc(OC)c(OC)c(OC)c1
inactive: SK-MEL-2 melanoma 129% | EKVX NSCLC 96% | SN12C renal 101% | UO-31 renal 88.8% | TK-10 renal 99.5% | ACHN renal 101% | CAKI-1 renal 91.8% | A498 renal 93.7% | CCRF-CEM leukemia 107% | MOLT-4 leukemia 102% | SR leukemia 105% | RPMI-8226 leukemia 104% | OVCAR-8 ovarian 102% | OVCAR-5 ovarian 96% | OVCAR-4 ovarian 107% | SK-OV-3 ovarian 135% | OVCAR-3 ovarian 119% | HS 578T breast 99.5% | NCI/ADR-RES ovarian 110%

COc1cc2oc(-c3cccc(NC(=O)c4cc(N)ccc4Cl)c3)cc(=O)c2c(OC)c1OC
inactive: SK-MEL-2 melanoma 110% | EKVX NSCLC 91.4% | SN12C renal 100% | UO-31 renal 80.9% | TK-10 renal 98.3% | ACHN renal 95% | CAKI-1 renal 87.9% | A498 renal 82.6% | CCRF-CEM leukemia 64.9% | MOLT-4 leukemia 72.8% | SR leukemia 82.6% | RPMI-8226 leukemia 60.2% | OVCAR-5 ovarian 109% | OVCAR-4 ovarian 97.6% | SK-OV-3 ovarian 124% | IGROV1 ovarian 99.5% | OVCAR-3 ovarian 104% | HS 578T breast 114% | NCI/ADR-RES ovarian 100%

Cc1ccc(-c2cc3nc(C(Cl)Cl)nc(-c4ccco4)n3n2)cc1
inactive: SK-MEL-2 melanoma 83.2% | SN12C renal 66.4% | UO-31 renal 33.6% | TK-10 renal 29.2% | CCRF-CEM leukemia 89.3% | MOLT-4 leukemia 94.2% | SR leukemia 82.4% | OVCAR-8 ovarian 18.3% | OVCAR-4 ovarian 36% | SK-OV-3 ovarian 24.2%
active: EKVX NSCLC 5.4% | ACHN renal -19.9% | CAKI-1 renal -5.91% | A498 renal -29.1% | RPMI-8226 leukemia -29.4% | OVCAR-5 ovarian 2.3% | OVCAR-3 ovarian -36.3% | HS 578T breast -2.05% | NCI/ADR-RES ovarian 3.8%

COc1cc(Cn2cc3c(c2)-c2onc(CN4CCOCC4)c2CC3)cc(OC)c1OC
inactive: SK-MEL-2 melanoma 104% | EKVX NSCLC 83% | SN12C renal 95.5% | UO-31 renal 78.7% | TK-10 renal 107% | ACHN renal 99.5% | CAKI-1 renal 94.7% | A498 renal 114% | CCRF-CEM leukemia 96.9% | MOLT-4 leukemia 98.3% | SR leukemia 114% | RPMI-8226 leukemia 91% | OVCAR-5 ovarian 95% | OVCAR-4 ovarian 74% | SK-OV-3 ovarian 106% | OVCAR-3 ovarian 113% | HS 578T breast 110% | NCI/ADR-RES ovarian 100%

O=C(O)c1ccc(-n2cc(CNc3cccc(Cl)c3)c(-c3ccc(F)cc3)n2)cc1
inactive: SK-MEL-2 melanoma 96.1% | EKVX NSCLC 90.5% | SN12C renal 98.5% | UO-31 renal 94.4% | TK-10 renal 127% | ACHN renal 89.6% | CAKI-1 renal 89.9% | A498 renal 72.5% | CCRF-CEM leukemia 94% | MOLT-4 leukemia 80% | RPMI-8226 leukemia 89.2% | OVCAR-8 ovarian 96.3% | OVCAR-5 ovarian 112% | OVCAR-4 ovarian 100% | SK-OV-3 ovarian 106% | IGROV1 ovarian 102% | OVCAR-3 ovarian 106% | HS 578T breast 106% | NCI/ADR-RES ovarian 97.9%

c1ccc(C(c2nc3ncncc3[nH]2)N2CSc3nc4ccccc4n3C2)cc1 (stereo unspecified)
inactive: SK-MEL-2 melanoma 103% | EKVX NSCLC 97.5% | SN12C renal 98.8% | UO-31 renal 82.7% | TK-10 renal 115% | ACHN renal 94.7% | CAKI-1 renal 89.5% | A498 renal 102% | CCRF-CEM leukemia 108% | MOLT-4 leukemia 104% | SR leukemia 111% | RPMI-8226 leukemia 104% | OVCAR-5 ovarian 103% | OVCAR-4 ovarian 99.7% | SK-OV-3 ovarian 102% | IGROV1 ovarian 99.9% | HS 578T breast 108%

CC(c1ccccc1)N1CSc2nc3ncncc3n2C1 (stereo unspecified)
inactive: SK-MEL-2 melanoma 57.2% | EKVX NSCLC 84.8% | SN12C renal 68.8% | UO-31 renal 47.6% | TK-10 renal 42.6% | ACHN renal 45.2% | CAKI-1 renal 27.2% | A498 renal 85.8% | CCRF-CEM leukemia 23.1% | MOLT-4 leukemia 18.2% | SR leukemia 88.2% | RPMI-8226 leukemia 26.4% | OVCAR-5 ovarian 39.7% | OVCAR-4 ovarian 27.1% | SK-OV-3 ovarian 24.8% | IGROV1 ovarian 45.5% | OVCAR-3 ovarian 33.1% | HS 578T breast 64.2% | NCI/ADR-RES ovarian 26.7%

Cc1ccc(NC(=O)c2ccc(CN3CCOCC3)c(C(F)(F)F)c2)cc1Oc1ccc(-c2[nH]nc3ncnc(N)c23)cc1
inactive: SK-MEL-2 melanoma 59.6% | EKVX NSCLC 65.6% | SN12C renal 82.3% | UO-31 renal 54.6% | TK-10 renal 80% | ACHN renal 58.2% | CAKI-1 renal 39.2% | A498 renal 87.3% | CCRF-CEM leukemia 47.8% | MOLT-4 leukemia 46.3% | SR leukemia 55.5% | RPMI-8226 leukemia 44.6% | OVCAR-8 ovarian 70.9% | OVCAR-5 ovarian 72% | OVCAR-4 ovarian 72.7% | SK-OV-3 ovarian 71.6% | IGROV1 ovarian 74.2% | NCI/ADR-RES ovarian 87.9%

CN1c2ccccc2Sc2cc(C=C(C#N)C#N)ccc21
inactive: SK-MEL-2 melanoma 101% | EKVX NSCLC 93.6% | SN12C renal 92.7% | UO-31 renal 95.6% | TK-10 renal 111% | ACHN renal 101% | CAKI-1 renal 91.8% | CCRF-CEM leukemia 102% | MOLT-4 leukemia 84.8% | SR leukemia 105% | RPMI-8226 leukemia 103% | OVCAR-8 ovarian 94.4% | OVCAR-5 ovarian 38% | OVCAR-4 ovarian 105% | IGROV1 ovarian 75.6% | OVCAR-3 ovarian 106% | HS 578T breast 89.3% | NCI/ADR-RES ovarian 89.7%
active: A498 renal -19%

C=CCn1c(SCC(=O)Nc2ccc(C(=O)/C=C/c3ccc(C)cc3)cc2)nnc1-c1c[nH]c2ccccc12
inactive: SK-MEL-2 melanoma 97.3% | EKVX NSCLC 61.9% | SN12C renal 83.6% | UO-31 renal 54.2% | TK-10 renal 114% | ACHN renal 83.4% | CAKI-1 renal 85.4% | A498 renal 95.1% | CCRF-CEM leukemia 83.1% | MOLT-4 leukemia 60.7% | SR leukemia 71.7% | RPMI-8226 leukemia 34.9% | OVCAR-8 ovarian 90.9% | OVCAR-5 ovarian 99.6% | OVCAR-4 ovarian 81.3% | SK-OV-3 ovarian 105% | IGROV1 ovarian 78.4% | NCI/ADR-RES ovarian 98.4%

C[C@H](CCC(=O)NCc1ccc(C(=O)Nc2ccccc2N)cc1)[C@H]1CC[C@H]2[C@@H]3[C@@H](O)C[C@@H]4C[C@H](O)CC[C@]4(C)[C@H]3CC[C@]12C
inactive: SK-MEL-2 melanoma 68.8% | EKVX NSCLC 69.4% | SN12C renal 69.5% | UO-31 renal 56.7% | TK-10 renal 54.8% | ACHN renal 92.9% | CAKI-1 renal 58.4% | A498 renal 59.5% | MOLT-4 leukemia 10.7% | SR leukemia 63.4% | OVCAR-5 ovarian 67.8% | OVCAR-4 ovarian 65.3% | SK-OV-3 ovarian 73.7% | IGROV1 ovarian 51% | OVCAR-3 ovarian 64.3% | NCI/ADR-RES ovarian 99.4%
active: CCRF-CEM leukemia 7.16% | RPMI-8226 leukemia 5.86%

CCc1cccc2c3c(sc12)C(c1ccc(OC)cc1)C(C#N)=C(/N=C/c1ccc(Cl)cc1)O3 (stereo unspecified)
inactive: EKVX NSCLC 47.6% | SN12C renal 41.8% | UO-31 renal 37.8% | TK-10 renal 80.7% | ACHN renal 43% | CAKI-1 renal 42.1% | CCRF-CEM leukemia 16.3% | MOLT-4 leukemia 22.5% | RPMI-8226 leukemia 10.9% | OVCAR-8 ovarian 21.8% | OVCAR-5 ovarian 45.7% | OVCAR-4 ovarian 73.9% | SK-OV-3 ovarian 40.4%
active: SK-MEL-2 melanoma -27.5% | A498 renal -7.61% | SR leukemia 1.27% | HS 578T breast -7.21% | NCI/ADR-RES ovarian 0.0091%

NC(N)=Nc1ccc(Oc2cccc(Nc3ccc(Cl)c(C(F)(F)F)c3)c2)cn1
active: SK-MEL-2 melanoma -17.7% | EKVX NSCLC -58.5% | SN12C renal -84.4% | ACHN renal 3.16% | CAKI-1 renal -6.78% | A498 renal -7.17% | CCRF-CEM leukemia -7% | MOLT-4 leukemia -39% | SR leukemia -54.6% | RPMI-8226 leukemia -29.6% | OVCAR-8 ovarian -66% | OVCAR-5 ovarian -64% | OVCAR-4 ovarian 6.69% | OVCAR-3 ovarian -93.8% | HS 578T breast -2.57%
inactive: UO-31 renal 43.3% | TK-10 renal 23.2% | SK-OV-3 ovarian 36.8% | NCI/ADR-RES ovarian 53.6%
